Only some compounds are listed: those with a hit (about 6.9% of all), similar ones and a draw of the others.
ASM inhibitor = Inhibitors of Secretory Acid Sphingomyelinase (S-ASM): qHTS | Sphingomyelin phosphodiesterase (Homo sapiens), P17405 | placental ASM, HMU-PC fluorogenic substrate, 60 min | Potency, µM (top dose mostly 57.5 µM), for inactives: top-dose activity change, negative = inhibition, most hits filed as inhibitors | 340,000 compounds, 0.006% hits | AID 504937, 2011; further: potency means the concentration at half of the fitted maximal effect
Target sequence (P17405 47-631 limits assumed): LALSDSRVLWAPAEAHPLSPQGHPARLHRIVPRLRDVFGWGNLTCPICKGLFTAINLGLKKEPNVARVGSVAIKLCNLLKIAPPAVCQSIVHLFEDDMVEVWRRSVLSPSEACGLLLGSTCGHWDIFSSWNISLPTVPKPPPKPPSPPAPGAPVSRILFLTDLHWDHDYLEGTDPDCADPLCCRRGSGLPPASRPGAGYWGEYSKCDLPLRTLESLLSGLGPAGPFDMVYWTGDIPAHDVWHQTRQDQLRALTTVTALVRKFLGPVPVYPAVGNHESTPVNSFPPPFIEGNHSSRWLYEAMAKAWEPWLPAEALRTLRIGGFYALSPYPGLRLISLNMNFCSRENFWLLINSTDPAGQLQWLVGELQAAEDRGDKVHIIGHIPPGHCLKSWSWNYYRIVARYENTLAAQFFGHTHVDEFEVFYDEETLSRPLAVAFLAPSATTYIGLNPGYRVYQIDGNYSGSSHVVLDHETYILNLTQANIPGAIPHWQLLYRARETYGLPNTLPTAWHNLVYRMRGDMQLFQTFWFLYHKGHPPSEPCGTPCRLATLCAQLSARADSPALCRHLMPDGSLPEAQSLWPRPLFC
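Fluorogenic HMU-PC substrate (9 uM final) is turned over by placental ASM in 60 min at 37 C after a 10 min compound preincubation. Reaction ended by alkaline stop (pH 10), with fluorescence read at 386/447 nm.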
KB-3-1 cytotox = qHTS assay for MDR1-selective chemotherapeutics: Primary screen using the parental adenocarcinoma cell KB-3-1. KB-3-1 viability, CellTiter-Glo ATP luminescence, 72 h. Potency, µM (highest dose often 46.1 µM), actives largely listed as cytotoxic. 400,000 compounds, 1.4% hits; further: potency means the concentration at half of the fitted maximal effect; on the % scale 0 is the no-effect control and ±100 the full control effect; nearly all actives have a fitted effect of over 60% in size
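Parental KB-3-1 viability, qHTS format: 72 h compound exposure, 37 °C; CellTiter-Glo; media-only wells and DMSO plates as controls; concentration-effect fits on corrected data.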
Giardia kill = Small Molecules that selectively kill Giardia lamblia: qHTS. Giardia lamblia trophozoite viability. activity change, % at 7.66 µM, hits read low. 340,000 compounds, 0.15% hits. AID 540267, 2011; in the data active means activity change below about -80%; inconclusive means between about -30% and that limit;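 further: parasites exposed to compound for two days anaerobically before the ATP read; on the % scale 0 is the no-effect control and ±100 the full control effect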
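Each well holds 100 Giardia trophozoites and compound. After two days (48 hrs) at 37 deg C in anaerobic conditions, ATP is quantified by luminescence.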
KB-V1 cytotox = qHTS assay for MDR1-selective chemotherapeutics: Primary screen using the drug-selected MDR subline cells KB-V1. AID 1347076, 2019. 400,000 compounds, 3.4% hits. Potency, µM (series often up to 46.1 µM), usual class: cytotoxic. KB-V1 MDR cells viability, CellTiter-Glo, 72 h; further: potency means the concentration at half of the fitted maximal effect; on the % scale 0 is the no-effect control and ±100 the full control effect; nearly all actives have a fitted effect of over 60% in size
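Following 72 h at 37 degrees C with compound, KB-V1 cell viability was read by CellTiter-Glo luminescence, medium being phenol-red-free DMEM plus 10% FBS; concentration-response parameters came from normalized, curve-fitted qHTS data.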
SW480 rereplic = A quantitative high throughput screen for small molecules that induce DNA re-replication in SW480 colon adenocarcinoma cells; SW480 DNA re-replication, Hoechst DNA content imaging, 48 h; Potency, µM (highest dose often 46.1 µM), without a hit: at the highest dose re-replication activation, usual class: activators; 340,000 compounds, 1.8% hits; further: potency means the concentration at half of the fitted maximal effect; % of control where 0% means no effect; nearly all actives have a fitted effect of over 55% in size
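Readout is total intensity of Hoechst-stained nuclei, excited at 405 nm and collected at 500-530 nm. Compound treatment lasted 48 hr at 37 C in 5% CO2 before staining.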
MCF10A rereplic = A quantitative high throughput screen for small molecules that induce DNA re-replication in MCF 10a normal breast cells. MCF 10A DNA re-replication, Hoechst nuclear intensity, 48 h. Potency, µM (highest dose often 46.1 µM), for the others: at the highest dose activity, positive = re-replication, hits mostly activators. 350,000 compounds, 2.9% hits. AID 624296, 2012; further: potency means the concentration at half of the fitted maximal effect; % of control where 0% means no effect; nearly all actives have a fitted effect of over 50% in size
* hit, by the source's call; i = inactive; ? = inconclusive; nt = no result shown; [ ] = dose if it differs, or a comment. Unless noted, the call rests on the fitted dose curve; in most records, active means well fitted curve in the direction sought with a large enough effect; inconclusive means small, poorly fitted or top-dose-only effect, or another doubt; inactive means no such curve, though single readings can be large; an effect the other way counts as inactive or inconclusive.

SMILES	ASM inhibitor	KB-3-1 cytotox	Giardia kill	KB-V1 cytotox	SW480 rereplic	MCF10A rereplic
CN1N=C2c3ccccc3CCC2C1c1ccc(F)cc1 (configuration not stated)	-3%	i	0	i	-20%	8%
COc1ccc(NC(=O)C(NC(=O)OC(C)(C)C)C(C)OCc2ccccc2)cc1 (configuration not stated)	1%	i	-10	4.1µM*	-1%	6%
C1CCN(Cc2nnnn2C2CCCC2)CC1	2%	i	-8	i	-4%	-10%
CCCn1c(SCC(=O)Nc2nnc(-c3ccccc3)s2)nnc1-c1ccccn1	-7%	i	-8	i	0%	18µM*
CC(Oc1cccc(Cl)c1)C(=O)Nc1ccc(N2CCOCC2)cc1N1CCOCC1 (configuration not stated)	-2%	i	1	16µM*	-95%[9.22 µM]	?
Cc1ccc(C)c(NS(=O)(=O)c2ccc3oc(=O)c4ncn(C)c4c3c2)c1	nt	i	nt	i	nt	nt
CCCCCCN[C@H]1CCC2C3CC=C4C[C@@H](O)CC[C@]4(C)C3CC[C@@]21C (some centres not stated)	0%	?	-19	?	8.2µM*	?
CC(=O)c1cccc(NC(=O)c2cc3nc(-c4ccc(Br)cc4)cc(C(F)(F)F)n3n2)c1	nt	i	nt	i	nt	nt
COc1cc(/C=N/Nc2nncn2/N=C/c2ccc(O)c(OC)c2)ccc1O	3%	i	9	23µM*	0%	-5%
CC(=O)N/N=C/c1cc([N+](=O)[O-])ccc1OCCOc1ccccc1	2%	i	28	i	21µM*	4%
Cn1c(Cc2ccccc2)nnc1SCc1cc(=O)n2ccsc2n1	7%	i	-7	i	-14%	-5%
COc1ccc(OC)c(C2=NOC(C(=O)Nc3cccnc3)C2)c1 (configuration not stated)	3%	i	-5	23µM*	-2%	-8%
CCC1(c2ccccc2)NC(=O)N(CC(=O)Nc2ccccc2C(=O)N2CCCCC2)C1=O (configuration not stated)	6%	i	4	i	4%	-1%
O=C(c1ccc(Oc2ccc(C(F)(F)F)cc2[N+](=O)[O-])cc1)N1CCOCC1	-5%	?	10	23µM*	-13%	9%
CCn1c(=O)c2cc(C(=O)NCCOC)sc2c2ccccc21	2%	i	-19	i	-9%	13%
CCN(CC)C(=O)Cn1c(=O)cc(C)c2c(C)nn(C)c21	nt	i	nt	i	nt	nt
COc1cc(-c2cnc3c(NC=O)cc(-c4ccccc4)cn23)cc(OC)c1OC	nt	?	nt	i	nt	nt
O=C(NCc1ccccc1Cl)c1ccc(Nc2nc3ccccc3n3nnnc23)cc1	nt	nt	10	nt	nt	nt
COc1ccc(C(=O)NC2CCCc3c2cnn3-c2cc(F)cc(F)c2)c(OC)c1OC (configuration not stated)	4%	?	-9	18µM*	1%	?
Cc1cc(C)n(CC(O)COc2ccc(Cl)cc2Cl)n1 (configuration not stated)	0%	?	6	10µM*	24%	2%
C=CCNC(=O)C1CCN(c2cnccn2)CC1	7%	i	-9	?	-50%	0.23µM*
O=C(CNC(=O)c1ccc2c(c1)OCO2)N/N=C/c1cc(Br)ccc1O	168%	?	1	i	4.1µM*	7%
CCOc1ccccc1N1CCN(C(=O)c2ccc(Cl)c(S(=O)(=O)N3CCCCC3)c2)CC1	nt	i	-8	7.3µM*	-5%	?
Cc1ccc(Oc2ccccc2NC(=O)CSCC(=O)Nc2cc(C)on2)cc1	-1%	?	2	4.6µM*	-5%	?
N#Cc1c[nH]n2c(NC3CCCC3)c(-c3cccc(Br)c3)nc12	nt	i	nt	i	nt	nt
SMILES	ASM inhibitor	KB-3-1 cytotox	Giardia kill	KB-V1 cytotox	SW480 rereplic	MCF10A rereplic
CCc1cccc(C)c1Nc1c(-c2cccs2)nc2nc(C)cc(C)n12	nt	i	nt	i	nt	nt
COc1ccc(N2CCN(Cc3nc4ccsc4c(=O)[nH]3)CC2)cc1	0%	i	-16	i	2%	-8%
O=C(Nc1nnc(-c2ccc(F)cc2)o1)c1cc(Cl)sc1Cl	4%	?	-4	i	29%	1µM*
CCCC1NC(=O)c2cc3ccccc3cc2-n2c1nc1ccc(C)cc1c2=O (configuration not stated)	nt	i	nt	?	nt	nt
NC(=S)N/N=C1\CCSc2ccc(Cl)cc21	4%	i	31	?	18µM*	-2%
CCOC(=O)c1sc2nccc(N(C)C)c2c1N=CNOCc1ccccc1	i	?	-9	9.2µM*	?	21µM*
COc1ccc(NC(=O)CSc2nc3ccc(OC)cc3[nH]2)cc1	-3%	i	-1	i	-7%	-3%
CCN(CC)S(=O)(=O)c1cccc(C(=O)N/N=C/c2ccc(O)c(O)c2O)c1	-5%	i	-13	i	-9%	3%
COc1ccccc1NC(=O)C1=C(C)Nc2nc(SCc3ccccc3)nn2C1c1ccccn1 (configuration not stated)	nt	i	nt	i	nt	nt
Cc1cccc2c(C(=O)N3CCN(c4ccccc4)CC3)cc(-c3ccncc3)nc12	-15%	4.1µM*	-5	3.7µM*	6.5µM*	7.3µM*
Fc1ccccc1CSc1nnc(-c2cccnc2)o1	-1%	i	9	i	-6%	10%
CC(=O)Nc1c(Cl)c(Cl)c2c(c1Cl)C(=O)c1cc(Cl)ccc1-2	-9%	21µM*	-1	15µM*	-1%	0%
O=S(=O)(NCCN1CCOCC1)c1ccc2ccccc2c1	0%	i	4	i	?	37%
CC1(C)c2ssc(=S)c2-c2ccccc2N1C(=O)CSC1=NCCS1	-15%	i	-10	16µM*	4%	23%
COc1ccc(-c2noc(-c3ccc(Cl)cc3[N+](=O)[O-])n2)cc1OC	-4%	i	-12	18µM*	0%	-3%
CCCCC(=O)NC(c1ccc([N+](=O)[O-])cc1)c1c(O)ccc2ccccc12 (configuration not stated)	-13%	?	?	16µM*	?	?
Cc1ccc2cc(CN(Cc3ccco3)C(=O)C3CCCCC3)c(=O)[nH]c2c1C	-11%	i	5	i	-3%	1%

Assay outcomes (PubChem)
